From PubChem BioAssay (EPA / NIEHS)
Several values for one entry are separate records, joined by “and”; a condition that tells them apart may be missing. Equal entries are not always repeated. Results filed as inconclusive are left out. Activity calls are given as the source filed them. How the source made its calls, unless noted: active means hit-call score of the fitted dose curve at least 0.9, where 1 is the maximum; inactive means score below 0.9.

How the values were obtained:
[1] = CCTE_Deisenroth_5AR_NBTE_acceptor: CCTE's 5alpha-reductase NanoBRET Target Engagement Assay - Autofluorescence Screen, Deisenroth Lab (AID 2284321); conditions: actives raise or lower the signal;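 further: compound fluorescence in the acceptor channel under 460 nm excitation flags autofluorescence artifacts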
Summary of the method: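 Autofluorescence check: ToxCast chemicals, nominal 100 uM, excitation 460 nm, n=3 runs. Acceptor fluorescence endpoint, bidirectional fit relative to DMSO. Parent assay in HEK293T, 5 h post-dose.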

[2] = molecular target: sheep Cyclooxygenase-1 (Cox1), PTGS1 (gene 443551) (UniProt P05979); experiment: NVS_ENZ_oCOX1: NovaScreen (NVS) Enzymatic Assay for sheep Cyclooxygenase-1 (Cox1) (AID 2283239; active means hit-call score of the fitted dose curve at least 0.9, where 1 is the maximum;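 further: actives reduce cyclooxygenase activity so potencies are for inhibitors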)
Sequence of sheep Cyclooxygenase-1 (Cox1), PTGS1 (gene 443551) (P05979 whole entry, looked up): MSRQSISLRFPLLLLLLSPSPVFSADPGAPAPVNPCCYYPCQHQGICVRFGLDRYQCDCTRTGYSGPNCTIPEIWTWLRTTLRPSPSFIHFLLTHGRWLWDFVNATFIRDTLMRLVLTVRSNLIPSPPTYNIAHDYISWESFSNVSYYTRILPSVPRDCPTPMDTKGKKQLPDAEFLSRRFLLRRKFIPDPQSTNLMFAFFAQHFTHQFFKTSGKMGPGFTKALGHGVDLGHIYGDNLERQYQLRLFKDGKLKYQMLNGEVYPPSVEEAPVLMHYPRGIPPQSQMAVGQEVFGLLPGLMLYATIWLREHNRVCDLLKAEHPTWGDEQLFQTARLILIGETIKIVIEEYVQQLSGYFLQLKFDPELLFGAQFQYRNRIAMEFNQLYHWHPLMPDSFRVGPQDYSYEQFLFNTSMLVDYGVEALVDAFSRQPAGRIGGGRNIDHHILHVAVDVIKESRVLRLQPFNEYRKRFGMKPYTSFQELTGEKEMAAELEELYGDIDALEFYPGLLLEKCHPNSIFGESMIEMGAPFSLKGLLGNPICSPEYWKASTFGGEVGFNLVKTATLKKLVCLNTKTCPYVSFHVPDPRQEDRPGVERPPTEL
Summary of the method: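 Ovine seminal vesicle extract; absorbance (colorimetric) enzyme read-out at 0.66 h post-dose. Primary: single conc 25 uM, duplicate. Follow-up: concentration series on actives. Activity = signal loss vs DMSO baseline.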

[3] = molecular target: human Phosphatase and Tensin Homolog (PTEN), PTEN (gene 5728) (UniProt P60484); experiment: NVS_ENZ_hPTEN: NovaScreen (NVS) Enzymatic Assay for human Phosphatase and Tensin Homolog (PTEN) (AID 2283203; active means hit-call score of the fitted dose curve at least 0.9, where 1 is the maximum)
Sequence of human Phosphatase and Tensin Homolog (PTEN), PTEN (gene 5728) (P60484 whole entry, looked up): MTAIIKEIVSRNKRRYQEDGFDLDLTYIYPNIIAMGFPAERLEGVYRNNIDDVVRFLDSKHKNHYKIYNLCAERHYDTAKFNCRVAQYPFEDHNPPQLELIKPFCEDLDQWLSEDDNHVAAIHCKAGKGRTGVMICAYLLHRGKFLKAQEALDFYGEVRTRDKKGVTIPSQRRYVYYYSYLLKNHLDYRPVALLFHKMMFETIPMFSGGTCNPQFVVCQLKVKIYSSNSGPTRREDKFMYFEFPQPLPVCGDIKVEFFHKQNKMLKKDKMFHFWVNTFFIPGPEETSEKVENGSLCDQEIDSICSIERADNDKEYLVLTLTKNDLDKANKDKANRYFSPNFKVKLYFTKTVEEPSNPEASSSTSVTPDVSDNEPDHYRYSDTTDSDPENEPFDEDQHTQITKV
Summary of the method: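 Cell-free recombinant human PTEN with fluorescent substrate; product separated by electrophoretic mobility shift and read by fluorescence 1 h after dosing. Primary screen in duplicate at 25 uM, actives followed in concentration series versus DMSO.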

PGR (gene 5241) = PGR (gene 5241) (UniProt P06401); experiment: TOX21_PR_BLA_Followup_Antagonist_ratio: Tox21 HEK293 Progesterone Receptor (PR) Antagonism Beta-lactamase Follow-Up Assay, Ratio (AID 2283934; active means hit-call score of the fitted dose curve at least 0.9, where 1 is the maximum;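 further: PR-UAS-bla HEK293T cells stimulated with 1 nM R5020 agonist for 16 hr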)
Sequence of PGR (gene 5241) (P06401 whole entry, looked up): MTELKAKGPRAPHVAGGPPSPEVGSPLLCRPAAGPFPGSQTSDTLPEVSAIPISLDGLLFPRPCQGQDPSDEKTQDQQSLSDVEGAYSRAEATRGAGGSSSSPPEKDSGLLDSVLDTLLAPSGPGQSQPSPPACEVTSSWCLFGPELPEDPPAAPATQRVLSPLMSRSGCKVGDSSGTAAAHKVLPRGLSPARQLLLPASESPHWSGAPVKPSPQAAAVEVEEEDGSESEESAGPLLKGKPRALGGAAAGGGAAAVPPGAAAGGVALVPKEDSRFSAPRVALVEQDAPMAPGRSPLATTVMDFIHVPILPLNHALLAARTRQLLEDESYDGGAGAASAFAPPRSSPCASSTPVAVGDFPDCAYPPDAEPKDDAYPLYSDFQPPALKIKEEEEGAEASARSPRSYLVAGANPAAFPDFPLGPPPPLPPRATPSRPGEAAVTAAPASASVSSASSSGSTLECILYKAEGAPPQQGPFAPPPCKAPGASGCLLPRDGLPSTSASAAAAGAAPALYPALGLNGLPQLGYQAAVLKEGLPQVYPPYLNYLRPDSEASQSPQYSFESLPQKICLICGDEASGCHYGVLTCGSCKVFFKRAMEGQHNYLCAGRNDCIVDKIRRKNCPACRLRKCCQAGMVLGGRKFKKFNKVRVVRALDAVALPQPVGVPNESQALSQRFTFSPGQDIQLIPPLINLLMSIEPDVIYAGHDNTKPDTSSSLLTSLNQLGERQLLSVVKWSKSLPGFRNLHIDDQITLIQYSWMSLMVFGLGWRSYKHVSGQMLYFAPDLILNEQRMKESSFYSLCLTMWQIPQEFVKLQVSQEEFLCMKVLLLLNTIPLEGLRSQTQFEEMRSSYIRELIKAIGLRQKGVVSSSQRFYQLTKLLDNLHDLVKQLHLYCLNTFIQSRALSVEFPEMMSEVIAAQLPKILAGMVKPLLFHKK
Summary of the method: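 Antagonist mode used 1 nM R5020 (final) as agonist on a beta-lactamase reporter line in HEK293T cells. Activity was taken from the substrate cleavage ratio after 16 hr exposure.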

[4] = molecular target: human CYP19A1, CYP19A1 (gene 1588) (UniProt P11511); experiment: NVS_ADME_hCYP19A1: NovaScreen (NVS) CYP450-related Enzyme Activity (ADME) Assay for human CYP19A1 (AID 2283098; active means hit-call score of the fitted dose curve at least 0.9, where 1 is the maximum;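 on AC50: potency for inhibitors seen as loss of fluorescent enzyme signal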)
Sequence of human CYP19A1, CYP19A1 (gene 1588) (P11511 whole entry, looked up): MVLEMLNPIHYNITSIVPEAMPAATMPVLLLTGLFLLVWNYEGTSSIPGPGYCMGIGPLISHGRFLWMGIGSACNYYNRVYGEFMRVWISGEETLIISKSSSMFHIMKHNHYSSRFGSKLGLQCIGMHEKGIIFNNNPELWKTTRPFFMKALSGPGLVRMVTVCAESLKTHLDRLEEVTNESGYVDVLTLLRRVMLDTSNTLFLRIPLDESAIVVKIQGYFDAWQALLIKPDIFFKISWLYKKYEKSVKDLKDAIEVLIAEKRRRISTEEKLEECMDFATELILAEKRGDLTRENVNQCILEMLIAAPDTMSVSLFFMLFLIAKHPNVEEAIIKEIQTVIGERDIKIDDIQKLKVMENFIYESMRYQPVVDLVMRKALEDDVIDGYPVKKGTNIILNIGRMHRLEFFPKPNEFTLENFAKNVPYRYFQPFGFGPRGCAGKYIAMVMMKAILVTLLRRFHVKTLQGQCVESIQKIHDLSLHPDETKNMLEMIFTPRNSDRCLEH
Summary of the method: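 Recombinant enzyme in a cell-free format, read 0.5 h after dosing by fluorescence from a fluorogenic substrate. Loss of signal was fitted against acetonitrile as baseline. Primary screen in duplicate at 10 uM, actives then tested in concentration series.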

[5] = read-out: Monokine induced gamma interferon (MIG), CXCL9 (gene 4283); experiment: BSK_KF3CT_MIG: BioMAP Diversity Plus: KF3CT Assay for Monokine induced gamma interferon (MIG) Biomarker Activity (AID 2284248); conditions: primary human keratinocytes with fibroblasts
Summary of the method: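 ELISA read-out of MIG after 24 h chemical exposure of human skin primary co-culture (keratinocytes, foreskin fibroblasts). Gain of signal relative to DMSO negative control was analysed.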

[6] = read-out: Interferon-inducible T-cell alpha chemoattractant (ITAC), CXCL11 (gene 6373); experiment: BSK_hDFCGF_ITAC: BioMAP Diversity Plus: hDFCGF Assay for Interferon-inducible T-cell alpha chemoattractant (ITAC) Biomarker Activity (AID 2284251); conditions: primary human foreskin fibroblasts
Summary of the method: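 Primary human foreskin fibroblasts (hDFCGF system) treated for 24 h; I-TAC quantified by ELISA. Gain-direction fitting versus DMSO; parallel SRB staining of total protein flagged overt cytotoxicity.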

[7] = read-out: Plasminogen activator inhibitor-1 (PAI1), SERPINE1 (gene 5054); experiment: BSK_KF3CT_PAI1: BioMAP Diversity Plus: KF3CT Assay for Plasminogen activator inhibitor-1 (PAI1) Biomarker Activity (AID 2284252); conditions: primary human keratinocytes with fibroblasts
Summary of the method: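 Signal is PAI-1 detected by ELISA in a human skin-derived keratinocyte/fibroblast co-culture, 24 h after dosing; DMSO served as negative control and baseline.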

[8] = read-out: Intercellular Adhesion Molecule 1 (ICAM1), ICAM1 (gene 3383); experiment: BSK_BE3C_ICAM1: BioMAP Diversity Plus: BE3C Assay for Intercellular Adhesion Molecule 1 (ICAM1) Biomarker Activity (AID 2284278); conditions: primary human bronchial epithelial cells;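 on outcome: cell-surface ICAM-1 protein level quantified by ELISA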
Summary of the method: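 Measured by ELISA: ICAM-1 expressed by primary human bronchial epithelial cells 24 h after compound treatment, with upward-direction fitting versus DMSO vehicle.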

[9] = read-out: Interferon-inducible T-cell alpha chemoattractant (ITAC), CXCL11 (gene 6373); experiment: BSK_BE3C_ITAC: BioMAP Diversity Plus: BE3C Assay for Interferon-inducible T-cell alpha chemoattractant (ITAC) Biomarker Activity (AID 2284279); conditions: primary human bronchial epithelial cells
Summary of the method: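 Steps: dose human bronchial epithelial cells with chemical; incubate 24 h; measure I-TAC by ELISA; fit endpoint in positive direction against DMSO control. Cytotoxicity was checked in parallel cultures by SRB staining at harvest.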

[10] = IUF_NPC1_viability_72hr: Viability Assessment at 72 hours in the Leibniz Research Institute for Environmental Medicine (IUF) Neural Progenitor Cell Proliferation Assay (NPC1) (AID 2284209)
Summary of the method: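 Each well receives one 0.3 mm progenitor sphere from fetal brain cortex; test chemical is added at plating and left three days. Viability comes from alamar blue fluorescence, multiplexed with LDH and BrdU readouts in the same well.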

[11] = IUF_NPC2a_radial_glia_migration_120hr: Leibniz Research Institute for Environmental Medicine (IUF) 120-hour Neural Progenitor Cell Migration Assay for Radial Glia Migration (NPC2a) (AID 2284298)
Summary of the method: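 Hoechst-stained nuclei imaged at 120 h; algorithm maps sphere core by densest nuclei, sets migration edge at density threshold, gives radial glia migration distance (um) per well vs DMSO. hNPC spheres (0.3 mm), PDL/laminin, DMEM/F12 3:1 + 1% N2.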

[12] = IUF_NPC2a_radial_glia_migration_72hr: Leibniz Research Institute for Environmental Medicine (IUF) 72-hour Neural Progenitor Cell Migration Assay for Radial Glia Migration (NPC2a) (AID 2284299)
Summary of the method: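 Migration out of plated human neural progenitor spheres is scored at 72 h as the distance in um from the sphere core edge to the edge of the migration area. Values are the mean of four manual measurements per well, normalised to DMSO.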

[13] = IUF_NPC3_neuronal_differentiation_120hr: Leibniz Research Institute for Environmental Medicine (IUF) 120-hour Neuronal Differentiation Assay (NPC3) (AID 2284301)
Summary of the method: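 Human fetal (GW 16-19) neural progenitor spheres (0.3 mm) plated on poly-D-lysine/laminin in N2 differentiation medium, exposed 120 h at 37C with half-medium renewal day 3; 7 concentrations. TUBB3+ cells as % of Hoechst nuclei, CNN-identified; DMSO baseline.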

[14] = IUF_NPC4_neurite_length_120hr: Leibniz Research Institute for Environmental Medicine (IUF) 120-hour Neuronal Morphology Assay for Neurite Length (NPC4) (AID 2284302)
Summary of the method: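 Human fetal neural progenitor spheres (0.3 mm) plated on poly-D-lysine/laminin in N2 differentiation medium, exposed from day 0 for 120 h with half-medium refresh at day 3, 37C. Mean neurite length (um) of TUBB3-positive neurons from skeletonized immunostaining images; DMSO ≤0.1%.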

[15] = IUF_NPC4_neurite_area_120hr: Leibniz Research Institute for Environmental Medicine (IUF) 120-hour Neuronal Morphology Assay for Neurite Area (NPC4) (AID 2284305; active means hit-call score of the fitted dose curve at least 0.9, where 1 is the maximum)
Summary of the method: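 Human fetal neural progenitor spheres (0.3 mm) plated on poly-D-lysine/laminin in N2 differentiation medium, exposed 120 h (7 concentrations, DMSO ≤0.1%, half-medium refresh day 3). Fixed, TUBB3 immunostained; mean neurite area per neuron by Omnisphero skeletonization.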

[16] = IUF_NPC2-5_cytotoxicity_120hr: Cytotoxicity Assessment at 120 hours in the Leibniz Research Institute for Environmental Medicine (IUF) Neural Progenitor Cell Migration and Differentiation Assay (NPC2-5) (AID 2284307; active means hit-call score of the fitted dose curve at least 0.9, where 1 is the maximum)
Summary of the method: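 hNPC spheres on PDL/laminin, N2 medium, 37C; 7 concs + solvent control, DMSO ≤0.1%; 5-day exposure, half medium changed day 3. LDH in supernatant at 120 h, resazurin→resorufin fluorescence, gain-of-signal.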

[17] = IUF_NPC2-5_cell_number_120hr: Cell Number Assessment at 120 hours in the Leibniz Research Institute for Environmental Medicine (IUF) Neural Progenitor Cell Migration and Differentiation Assay (NPC2-5) (AID 2284308);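 further: count of Hoechst-stained nuclei in migration zone around plated human neural progenitor spheres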
Summary of the method: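 Hoechst-stained nuclei within the migration area were counted by automated high content imaging after 120 h. Single hNPC spheres differentiated on poly-D-lysine/laminin in DMEM/F12 (3:1) with 1% N2, compound present throughout, DMSO ≤0.1%.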

[18] = IUF_NPC2-5_viability_120hr: Viability Assessment at 120 hours in the Leibniz Research Institute for Environmental Medicine (IUF) Neural Progenitor Cell Migration and Differentiation Assay (NPC2-5) (AID 2284312)
Summary of the method: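 Human fetal neural progenitor spheres (0.3 mm) plated on poly-D-lysine/laminin in N2 differentiation medium, exposed 120 h with half-medium refresh at day 3. Viability by alamar blue resazurin fluorescence; 7 concentrations, DMSO max 0.1%.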

[19] = IUF_NPC1_cytotoxicity_72hr: Cytotoxicity Assessment at 72 hours in the Leibniz Research Institute for Environmental Medicine (IUF) Neural Progenitor Cell Proliferation Assay (NPC1) (AID 2284332; active means hit-call score of the fitted dose curve at least 0.9, where 1 is the maximum;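 further: rising LDH signal means more cytotoxicity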)
Summary of the method: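 hNPC spheres (fetal brain, gestational week 16-19) grown under proliferative EGF/FGF conditions, pH 7.2-7.6, were treated continuously for 72 h. Cytotoxicity came from LDH-coupled resazurin fluorescence in each well's supernatant.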

Oc1cc(Cl)ccc1Cl
outcome [1]: inactive

N#Cc1cccc(C#N)c1
AC50 [2]: 29.2 µM (active)

SCc1ccco1
AC50 [3]: 25 µM (active)

N#Cc1cc(I)c(O)c(I)c1
outcome (PGR (gene 5241)): inactive

CCOP(=O)(OCC)Oc1ccc([N+](=O)[O-])cc1
AC50 [4]: 6.54 µM (active)

Clc1ccc(-c2ccccc2)cc1
outcome [3]: inactive

O=[N+]([O-])O
outcome [5]: inactive | outcome [6]: inactive | outcome [7]: inactive | outcome [8]: inactive | outcome [9]: inactive

C=CC(=O)OCC(CC)CCCC (stereo not given)
outcome [1]: inactive

C[C@]12CCC(=O)C(O)=C1CC[C@@H]1[C@@H]2CC[C@]2(C)C(=O)CC[C@@H]12
AC50 (PGR (gene 5241)): 11.3 µM (active)

COc1ccc(CO)cc1
outcome [5]: inactive | outcome [6]: inactive | outcome [7]: inactive | outcome [8]: inactive | outcome [9]: inactive

Oc1ccc(C2(c3ccc(O)cc3)c3ccccc3-c3ccccc32)cc1
AC50 [5]: 7.47 µM (active) and 7.4 µM (active) | AC50 [6]: 1.8 µM (active) and 1.21 µM (active) | AC50 [7]: 5.43 µM (active) | AC50 [8]: 7.57 µM (active) and 7.24 µM (active) | AC50 [9]: 5.43 µM (active) and 5.42 µM (active)

O=P(O)(Oc1ccccc1)Oc1ccccc1
outcome [1]: inactive

CC(C)CCCCCCCOP(=O)(Oc1ccccc1)Oc1ccccc1
outcome [10]: inactive | outcome [11]: inactive | outcome [12]: inactive | outcome [13]: inactive | outcome [14]: inactive | outcome [15]: inactive | outcome [16]: inactive | outcome [17]: inactive | outcome [18]: inactive | outcome [19]: inactive

CCCCCCCCCCCC#N
outcome [3]: inactive

O=P1(NCCCl)OCCCN1CCCl (stereo not given)
outcome [2]: inactive

CNC(=N[N+](=O)[O-])NCC1CCOC1 (stereo not given)
outcome [10]: inactive | outcome [11]: inactive | outcome [12]: inactive | outcome [13]: inactive | outcome [14]: inactive | outcome [15]: inactive | outcome [16]: inactive | outcome [17]: inactive | outcome [18]: inactive | outcome [19]: inactive

CCC(=O)c1ccc(Cl)cc1
outcome [4]: inactive

C[C@]12CC[C@H]3[C@@H](CC[C@@]45O[C@@H]4C(O)=C(C#N)C[C@]35C)[C@@H]1CC[C@@H]2O
outcome (PGR (gene 5241)): inactive

S=c1[nH]c2ccccc2[nH]1
AC50 [2]: 0.984 µM (active)

Cc1ccc(OP(=O)(Oc2ccc(C)cc2)Oc2ccc(C)cc2)cc1 (tested in a mixture with another compound)
outcome [10]: inactive | outcome [11]: inactive | outcome [12]: inactive | outcome [13]: inactive | outcome [14]: inactive | outcome [15]: inactive | outcome [16]: inactive | outcome [17]: inactive | outcome [18]: inactive | outcome [19]: inactive

CC1(C)[C@H](C(=O)O[C@H](C#N)c2cccc(Oc3ccccc3)c2)[C@@H]1C=C(Br)Br
outcome [4]: inactive | outcome [10]: inactive | AC50 [11]: 0.0654 µM (active) | AC50 [12]: 0.67 µM (active) | outcome [13]: inactive | outcome [14]: inactive | outcome [15]: inactive | outcome [16]: inactive | AC50 [17]: 0.461 µM (active) | outcome [18]: inactive | outcome [19]: inactive
